High-throughput results deposited in PubChem BioAssay by National Center for Advancing Translational Sciences (NCATS).
Shown are actives, neighbours in structure and some others; about 6.2% of the full set was active somewhere.
RORg inh – inhibitors of mouse ROR gamma transcriptional activity; AID 2551; Potency, µM (series often up to 53.6 µM), for the others: at the highest dose activity change, negative = inhibition, usual class: inhibitors; actives 5.4% (n = 310,000); Drosophila S2 Gal4-RORgamma UAS-luciferase reporter, 20 h; also: nearly all actives have a fitted effect of over 60% in size
Target sequence (P51450 whole entry, looked up, the tested form may be a part): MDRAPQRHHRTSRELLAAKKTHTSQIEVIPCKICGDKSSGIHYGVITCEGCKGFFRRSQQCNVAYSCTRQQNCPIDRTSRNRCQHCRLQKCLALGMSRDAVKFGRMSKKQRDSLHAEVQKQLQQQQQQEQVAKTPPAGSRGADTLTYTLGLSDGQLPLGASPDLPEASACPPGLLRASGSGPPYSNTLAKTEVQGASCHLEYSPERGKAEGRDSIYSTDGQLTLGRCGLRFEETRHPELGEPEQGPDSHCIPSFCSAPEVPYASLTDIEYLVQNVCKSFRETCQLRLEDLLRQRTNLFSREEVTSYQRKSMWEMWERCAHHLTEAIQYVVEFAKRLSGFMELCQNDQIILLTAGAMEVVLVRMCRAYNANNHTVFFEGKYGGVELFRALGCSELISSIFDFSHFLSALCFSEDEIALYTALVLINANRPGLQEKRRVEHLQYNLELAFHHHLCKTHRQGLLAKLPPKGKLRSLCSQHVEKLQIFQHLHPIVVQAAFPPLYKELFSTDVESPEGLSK
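Schneider cells (Drosophila), stable Gal4 DBD–ROR gamma + UAS-luc; 1 hr cmpd preincubation; Cu2+ induction 700 uM final; 20 hr ambient; luminescence.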
KinaseGlo FLuc – Kinase-Glo luciferase inhibition (counter-screen); Q27757; Kinase-Glo luciferase, ATP luminescence, 8 min; Potency, µM (highest dose often 38.3 µM), for inactives: at the highest dose activity change, negative = inhibition, actives largely listed as inhibitors; actives 0.28% (n = 200,000); AID 1379; also: nearly all actives have a fitted effect of over 60% in size
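Luminescence was the read-out, taken after 8-minute incubation at ambient temperature. Luciferase turned over luciferin with 10 uM ATP in imidazole pH 7.2 buffer containing KCl, MgCl2, Tween 20 and BSA.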
Gal4-VP16 FLuc – inhibits Gal4-VP16 luciferase reporter, ROR gamma counter-screen. Drosophila S2 Gal4-VP16 UAS-luciferase, luminescence, 20 h. Potency, µM (highest dose often 53.6 µM), for inactives: at the top dose activity, negative = inhibition, hits mostly inhibitors. actives 3.5% (n = 310,000);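 also: Gal4-VP16 expression switched on by copper sulfate through the metallothionein promoter; nearly all actives have a fitted effect of over 50% in size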
An asterisk follows results filed as active; ? = inconclusive; . = no result given; [ ] = another dose, or the depositor's remark. Calls follow the shape of the dose curve; as a rule, active = well fitted curve in the direction sought with a large enough effect; inconclusive = small, poorly fitted or top-dose-only effect, or another doubt; inactive = no such curve, though single readings can be large; an effect the other way counts as inactive or inconclusive. % is scaled to controls: 0 for no effect and ±100 for the full control effect; potency is read from the fitted curve at half-maximal effect.

SMILES	RORg inh	KinaseGlo FLuc	Gal4-VP16 FLuc
CC1CC(C)(C)NC(=S)N1CCC(=O)N1CCc2ccccc2C1 (stereo not drawn)	16µM*	-4%	?
O=[N+]([O-])c1ccccc1C1Nc2cccc3cccc(c23)N1	1µM*	-5%	-1%[0.365 µM]
Cc1ccc(-c2nc(N)sc2CC(=O)OCC(=O)NCC2CCCO2)cc1 (stereo not drawn)	?	-3%	-9%
O=C(N/N=C/c1c[nH]c2ccccc12)c1cc(Cl)ccc1O	5µM*	.	6.3µM*
Cc1ccc(C(=O)COC(=O)c2ccccc2NC(=O)c2ccccc2)cc1[N+](=O)[O-]	-2%	-2%	-1%
Cc1ccc(CNC(=O)C2CCN(S(=O)(=O)c3cccs3)CC2)o1	?	-3%	1%
CN1CCc2c(sc(NC(=O)Cc3ccc(F)cc3)c2C(N)=O)C1	-21%	.	-6%
Cc1ccc(/C=C\c2nccc3c2[nH]c2ccccc23)cc1	0.63µM*	-1%	3.2µM*
COc1ccc2cc(C(=O)C3CCCN(C(=O)c4cc5nc(C)cc(C)n5n4)C3)ccc2c1 (stereo not drawn)	10%	.	16%
Cc1ccc(-c2cc(C(=O)Nc3nccs3)c3ccccc3n2)o1	-82%	-8%	?
O=C(CCc1ccccc1)Nc1nnc(-c2ccccn2)o1	?	1%	?
Cc1c(Cl)cccc1NC(=S)N1CCN(Cc2ccc3c(c2)OCO3)CC1	11µM*	1%	14µM*
COc1ccccc1NC(=O)CSc1ncn(-c2ccccc2)n1	?	1%	1%
COc1ccc(-c2cc3c(=O)n(CC(=O)NCc4ccc(F)cc4)ncn3n2)cc1	-2%	.	6%
CCCn1nnnc1SCC(=O)NCc1cccs1	0%[10 µM]	0%	6%
CCCOc1ccc(C(=O)NNC(=S)NC(=O)c2cc(-c3ccccc3)nc3ccccc23)cc1	7.1µM*	-5%	-18%
CCCn1nnnc1NCc1c(Cl)cccc1Cl	-4%	-2%	6%
CCc1ccc(-c2nc(CN3CCC(C(=O)NCc4ccccc4OC)CC3)c(C)o2)cc1	?	3%	20µM*
CN(C)c1ccc2nc3c(C(=O)O)cc(=O)c(O)c-3oc2c1	.	-4%[7.66 µM]	.
CC[C@H](C)[C@H](NC(=O)[C@H](Cc1ccc(O)cc1)NC(=O)[C@H](Cc1cnc[nH]1)NC(=O)[C@H](CCCNC(=N)N)NC(=O)[C@H](CC(C)C)NC(=O)[C@H](C)NC(=O)[C@H](CO)NC(=O)[C@H](Cc1ccc(O)cc1)NC(=O)[C@H](Cc1ccc(O)cc1)NC(=O)[C@H](CCCNC(=N)N)NC(=O)[C@H](C)NC(=O)[C@H](CC(C)C)NC(=O)[C@H](CC(=O)O)NC(=O)[C@H](CCC(=O)O)NC(=O)[C@H](C)NC(=O)[C@@H]1CCCN1C(=O)[C@H](C)NC(=O)[C@H](CC(=O)O)NC(=O)[C@H](CCC(=O)O)NC(=O)CNC(=O)[C@@H]1CCCN1C(=O)[C@H](CC(N)=O)NC(=O)[C@H](CC(=O)O)NC(=O)[C@@H]1CCCN1C(=O)[C@H](CCCCN)NC(=O)[C@H](CO)NC(=O)[C@@H]1CCCN1C(=O)[C@@H](N)Cc1ccc(O)cc1)C(=O)N[C@@H](CC(N)=O)C(=O)N[C@@H](CC(C)C)C(=O)N[C@H](C(=O)N[C@H](C(=O)N[C@@H](CCCNC(=N)N)C(=O)N[C@@H](CCC(N)=O)C(=O)N[C@@H](CCCNC(=N)N)C(=O)N[C@@H](Cc1ccc(O)cc1)C(N)=O)[C@@H](C)O)[C@@H](C)CC	10%	.	-4%
CC1(C)Cc2ccccc2-c2nnc(SCC(=O)Nc3nc4ccccc4s3)n21	-21%[10 µM]	0%	3%
Cc1ccc(C(=O)O/N=C(\N)Cc2cccs2)c(Cl)c1	-22%	.	?
CN1CCC(OC(=O)c2cc3cc(Br)ccc3oc2=O)CC1	7%	.	-18%
CC(=O)Nc1ccc(/C=C2/Sc3ccccc3C2=O)cc1	15%	-3%	19%
CCNC(=S)N/N=C(\C)c1ccc(N2CCOCC2)cc1	2.5µM*	-1%	3.5µM*
SMILES	RORg inh	KinaseGlo FLuc	Gal4-VP16 FLuc
CCOC(=O)C(Cc1ccccc1)NC(=O)CNC(C)=O (stereo not drawn)	-23%	-1%	-1%
CN(CCOC(=O)CN1C(=O)c2ccccc2C1=O)C1=NS(=O)(=O)c2ccccc21	-29%	4%	-2%
CC(C)Cc1c2c([nH]c(=S)c1C#N)CCCC2	6.3µM*	-2%	?
CCCc1cc(C(=O)NC2CCCN(Cc3ccccc3F)C2)no1 (stereo not drawn)	?	.	-5%
COc1ccccc1-c1c(C)nn2c(NCCN3CCCC3)cc(C)nc12	6.3µM*	3%	7.1µM*
O=C(CNc1ccccc1)N/N=C/c1ccc([N+](=O)[O-])o1	1%	-3%	?
O=C(O)c1ccc(N=c2oc3cc(O)ccc3cc2C(=O)NCc2ccccc2)cc1	-20%	2%	-14%
COc1ccc(N(C)C(=O)C2CCCN2S(=O)(=O)c2cccc3nsnc23)c(OC)c1 (stereo not drawn)	-7%	.	1%
COC(=O)c1sc2ccccc2c1NC(=O)c1ccc(S(=O)(=O)N2CCCC(C)C2)cc1 (stereo not drawn)	-12%	2%	-8%
COc1cc2c(c(OC)c1OC)CCc1cnoc1-2	0%	.	5%
Cc1onc(-c2c(Cl)cccc2Cl)c1C(=O)N1CCOCC1	-20%	.	6%
S=C(Nc1ccc(Cl)cc1)NC1CC2CCCC(C1)N2C1CC1 (stereo not drawn)	?	7%	4µM*
COc1ccc(NC(=O)c2c(NC(=O)CCC(=O)O)sc(-c3ccccc3)c2C)cc1	38%	0%	-6%
Cc1ccsc1/C=N/Nc1nc(=O)[nH]nc1C	5.6µM*	4.5µM*	10µM*
CCOC(=O)c1ccccc1NC(=S)N1CCCCC1	?	8%	-1%
CC(C)N1C(=O)CCN(C=O)c2ccccc21	-28%	1%	15%
CSCCC(NS(=O)(=O)c1ccccc1F)C(=O)Nc1cccc(C)n1 (stereo not drawn)	16%	.	-7%
O=C(CN1CCN(c2ccccn2)CC1)Nc1cccc(F)c1	-11%	.	-3%
CCn1c2ccccc2c2nnc(SCc3ccccc3)nc21	?	6%	?
Cc1ccc(/C=N/NC(=O)c2nnn(-c3nonc3N)c2C(C)C)s1	2.2µM*	.	7.1µM*
Cn1cnnc1SCc1nc(N)nc(Nc2ccccc2)n1	12%	-2%	2%
O=C(Nc1nc2ccccc2[nH]1)c1cccc(F)c1	5.6µM*	.	7.1µM*
Nc1nnc(-c2ccc(Cl)c([N+](=O)[O-])c2)s1	-21%	-2%	10%
Cc1ccccc1-c1cc2c(nn1)-c1ccccc1C2=O	10µM*	5µM*	8.9µM*
Cc1cc(C(=O)Nc2nc3c(s2)CCCC3)no1	?	?	0%
SMILES	RORg inh	KinaseGlo FLuc	Gal4-VP16 FLuc
O=C1C=CC(=O)N1c1ccc(O)cc1	13µM*	.	?
O=C(O)c1cccc(NC(=S)N/N=C/c2cccnc2)c1	?	0%	-4%
S=c1[nH]nc(-c2cccc(Cl)c2)n1Cc1ccccc1	2.5µM*	-3%	2.5µM*
Cc1[nH]nc2c1C1(CCN(C(=O)OCc3ccccc3)CC1)C(C#N)=C(N)O2	5µM*	5%	?
FC(F)(F)c1cccc(NC(=S)Nc2ccc(Cl)cc2Cl)c1	?	0%	-25%
CCOC(=O)CN(Cc1cc(OC)cc(N(C)C)c1OC)C(=O)C1CC(CO[Si](C)(C)C(C)(C)C)=CN1C(=O)OC(C)(C)C (stereo not drawn)	27%	.	-19%
COc1ccc2c(c1)[nH]c1c(=O)n(/N=C/c3ccc(OC)c(CN4CCCC4)c3)cnc12	18%	.	-10%
O=S(=O)(Nc1ccncc1Cl)c1ccccc1	-5%	1%	-4%
Oc1ccc(O)cc1	11µM*	-3%	?
